Source: PubChem BioAssay
HCMV antiviral – qHTS Assay for inhibitors of the human cytomegalovirus (HCMV); activity change, negative = inhibition, % at 57.5 µM; HFF cells, HCMV-luciferase reporter, 72 h; hits give low values; hit rate 4.5% among 410,000; in the data active = activity change below about -60%; inconclusive = no clear call, values can overlap the other calls; inactive = above about -39%
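Human foreskin fibroblasts infected with luciferase-reporter HCMV at MOI 1 PFU/cell, compounds at two doses. Luciferase measured 72 h post infection; normalized to buffer-only basal and Salinomycin (10uM) controls.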
Pf growth 96h – Primary qHTS for delayed death inhibitors of the malarial parasite plastid, 96 hour incubation; P. falciparum luciferase reporter growth, 96 h; Potency, µM (top dose mostly 28.7 µM), inactives show at the top dose activity change, negative = inhibition, hits mostly inhibitors; hit rate 6.9% among 320,000; also: potency is read from the fitted curve at half-maximal effect
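Two parasite generations (96 h, 37 C, 5% CO2) of compound exposure in infected erythrocytes (0.05% parasitemia, 2% hematocrit). Luciferase-reporter P. falciparum; decreased luminescence indicates inhibited growth, aimed at apicoplast-acting delayed death.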
Sm TGR block – qHTS Assay for the Inhibitors of Schistosoma Mansoni Peroxiredoxins | Schistosoma mansoni thioredoxin glutathione reductase (TGR), Q962Y6 | purified TGR, DTNB reduction, TNB absorbance 405 nm | Potency, µM (series often up to 114 µM), inactives show top-dose activity change, negative = inhibition, actives largely listed as inhibitors | hit rate 3% among 360,000; also: potency is read from the fitted curve at half-maximal effect; nearly all actives have a fitted effect of over 60% in size
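TGR 20 nM + NADPH 100 uM (dispensed conc.), cpd preinc 15 min RT; start with NADPH (500 uM addition) then DTNB (15 mM addition). Kinetic TNB absorbance, 405 nm filter. Four-parameter Hill fit across titration.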
Giardia FBPA inh – qHTS Assay for Inhibitors of Fructose-1,6-bisphosphate Aldolase from Giardia Lamblia. AID 2451, 2010. hit rate 0.71% among 290,000. A8B2U2. purified Giardia FBPA. Potency, µM (highest dose often 59.6 µM), inactives show at the highest dose activity, negative = inhibition, usual class: inhibitors; also: potency is read from the fitted curve at half-maximal effect; nearly all actives have a fitted effect of over 55% in size
Target sequence (A8B2U2 whole entry, looked up): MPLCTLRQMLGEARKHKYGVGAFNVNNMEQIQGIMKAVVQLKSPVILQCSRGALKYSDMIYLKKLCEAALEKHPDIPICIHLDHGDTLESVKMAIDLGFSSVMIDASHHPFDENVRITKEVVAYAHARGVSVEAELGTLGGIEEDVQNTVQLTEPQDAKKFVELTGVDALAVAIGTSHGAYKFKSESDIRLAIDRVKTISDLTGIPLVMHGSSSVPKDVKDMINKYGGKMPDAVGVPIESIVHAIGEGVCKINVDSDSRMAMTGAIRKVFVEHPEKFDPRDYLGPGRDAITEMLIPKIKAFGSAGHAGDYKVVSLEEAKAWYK
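Giardia FBPA (40 nM reagent) was preincubated 10 min at RT with compound (up to 57.5 uM final), then substrate plus GAPDH/TPI/NAD/arsenate coupling system with diaphorase/resazurin was added; resorufin fluorescence (525/598 nm) was read after 20 min.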
Pf growth 48h – Primary qHTS for delayed death inhibitors of the malarial parasite plastid, 48 hour incubation; P. falciparum luciferase growth in erythrocytes, 48 h; Potency, µM (series often up to 28.7 µM), inactives show at the highest dose activity change, negative = inhibition, hits mostly inhibitors; hit rate 5.9% among 310,000; AID 504832, 2011; also: potency is read from the fitted curve at half-maximal effect
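In quantitative HTS format, infected erythrocytes bearing luciferase-reporter parasites were treated for a single generation at 37 C. Luminescence after adding detection reagent served as the growth measure.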
Numbers without * were called inactive; u = inconclusive; x = no result given; [ ] = dose if it differs, or a comment. An excerpt weighted towards active compounds, which were near 14% of everything screened. Unless noted, calls follow the shape of the dose curve; as a rule, active = well fitted curve in the direction sought with a large enough effect; inconclusive = small, poorly fitted or top-dose-only effect, or another doubt; inactive = no such curve, though single readings can be large; an effect the other way counts as inactive or inconclusive. % is scaled to controls: 0 for no effect and ±100 for the full control effect.

SMILES	HCMV antiviral	Pf growth 96h	Sm TGR block	Giardia FBPA inh	Pf growth 48h
COc1ccc(C(=O)N/N=C\C(C)=C\c2ccccc2)cc1OC	7	x	x	x	x
CC(C)(CCl)C(=O)Nc1ccc(C(F)(F)F)cc1	-76*	-5%	-18%	-8%	-9%
Cc1ccc(-c2csc(N3CCC(C(N)=O)CC3)n2)cc1	88	u	-3%	x	u
COc1ccccc1NC(=O)NC1CCS(=O)(=O)C1 (centres undefined)	0	56%	-3%	3%	39%
COCc1nc2ccccc2n1Cc1ccc(C(C)(C)C)cc1	19	x	u	x	x
CCCn1c(/C=N/Nc2nc3ccccc3[nH]2)nc2ccccc21	-99*	4.1µM*	-1%	21%	1.9µM*
C#CCN(C)CC/C=C1\c2ccccc2CSc2ccccc21	-29	u	3%	-8%	13µM*
CCCCOC(=O)C1[C@H]2C(=O)N(Cc3cccs3)C[C@]23C=C[C@H]1O3 (some centres undefined)	-6	5.2µM*	-8%[11.4 µM]	1%	x
COc1ccc(Cc2nc3ccc(C(=O)NCCCSC)cc3o2)cc1OC	95	2.9µM*	-20%	8%	-15%
Oc1ccc2c(c1)OCC1(O)Cc3cc(O)c(O)cc3C21 (centres undefined)	-6	x	x	18µM*	x
CCCC(CCC(=O)Nc1ccn(-c2ccccc2)n1)C(=O)O (centres undefined)	u	-12%	7%	11%	0%
O=C1Nc2cc(S(=O)(=O)N3CCCC3)ccc2N2CCCC12 (centres undefined)	28	-17%	13µM*	1%	17µM*
CCN1CCCC1CN(Cc1cc2cc(C)cc(C)c2[nH]c1=O)C(=O)Nc1ccccc1OC (centres undefined)	0	34%	u	-23%	9.3µM*
COc1ccc(C(=O)N2CCCC(C(=O)O)C2)c2ccccc12 (centres undefined)	-28	23%	1%	-7%	10%
COCC(=O)OCC(=O)c1cc(C)n(-c2ccc(Br)cc2)c1C	12	u	-20%	-13%	-11%
COCC1CCCN(C(=O)c2ccc(OC3CCN(Cc4ccccn4)CC3)cc2)C1 (centres undefined)	-33	156%	-14%[57.1 µM]	2%	6%
Cc1cc(C)cc(NC(=O)CCCn2c(=O)c3cccn3c3ccccc32)c1	-18	x	0%	x	x
CCOC(=O)N1CCN(c2nc3c(C)cccn3c(=O)c2C=O)CC1	-23	u	40µM*	-1%	u
Cc1ccc(NS(=O)(=O)c2cccs2)nc1	26	u	10%	-18%	19%
Cc1ccc(C(=O)N(c2ccccc2)C2CC(C)N(C(=O)c3ccco3)c3ccccc32)cc1 (centres undefined)	u	x	-7%	-9%	10µM*
CCc1ccc(S(=O)(=O)NCCc2csc3nc(-c4ccccc4)nn23)s1	-79*	x	5%	x	x
OCCOCCNc1ncnc2c1cnn2-c1ccccc1	211	63%	3%	-5%	1.3µM*
Cc1ccc(CNC(=O)Cn2cc(C(=O)c3ccc(F)cc3)c(=O)c3ccc(C)nc32)cc1	21	x	3%	x	x
Cn1cc([N+](=O)[O-])c(C(=O)Nc2nc(-c3ccc(Cl)cc3)cs2)n1	-96*	0%	0%	0%	41%
CC(C)N1C(=O)/C(=C\c2nc3ccccc3c(=O)n2-c2ccccc2)c2ccccc21	-95*	-14%	-5%	-16%	u
SMILES	HCMV antiviral	Pf growth 96h	Sm TGR block	Giardia FBPA inh	Pf growth 48h
O=C(/C=C/c1ccccc1)NCc1cccnc1	-34	231%	6%	1%	14%
COC(=O)C1=C(c2ccc(OCc3ccccc3)cc2)C[C@@H]2CC[C@H]1N2C(=O)NCc1ccc([N+](=O)[O-])cc1	-10	x	x	x	x
CCCn1c(N)c(NCCN2CCOCC2)c(=O)n(CC(=O)NCc2ccccc2)c1=O	16	23%	6%	0%	4%
CCc1ccc(-c2cc(C)no2)cc1S(=O)(=O)N1CCN(c2ccccc2F)CC1	-30	-29%	3%	10%	u
COc1ccccc1N(CCC#N)C(=O)CSc1nnc2ccccn12	-10	-15%	33%	x	2%
O=C(NCc1cnc2ccccn12)C1CCC(=O)N(Cc2ccccc2F)C1 (centres undefined)	28	-3%	0%	x	5%
Cc1c(N/N=C(\C#N)C(=O)c2ccccc2)c(=O)n(-c2ccccc2)n1C	-79*	u	-18%	u	1.7µM*
CCOC(=O)c1c(-c2ccccc2)oc2ccc(O)c(CN(C)C)c12	-7	u	-19%	-5%	x
CCOC(=O)CSc1nc2sc3c(c2c(=O)n1C1CCCCC1)CCN(C)C3	-28	u	-19%	3%	1.5µM*
C[C@@H]1CCC2[C@@H](C)[C@@H](O)O[C@@H]3O[C@@]4(C)CC[C@@H]1[C@@]23OO4 (some centres undefined)	x	0.0004µM*	x	-5%	0.0005µM*
Clc1ccccc1CN1CCNCC1	1	8.3µM*	-22%	u	21%
CCN1/C(=C/C=C/C2=[N+](CC)c3ccccc3C2(C)C)C(C)(C)c2ccccc21	-99*	x	x	x	x
Cc1c(C(=O)N(C)Cc2ccc(F)cc2)sc(=O)n1Cc1ccc(Cl)c(Cl)c1	-30	x	x	x	x
CCOc1ccc(-n2c(SCc3ccc([N+](=O)[O-])cc3)nnc2-c2ccc(OC)cc2)cc1	-1	8.3µM*	0%	3%	u
Cc1ccc(-n2nc(C)cc2NC(=O)COc2cc(C)cc3oc(=O)c4c(c23)CCC4)cc1	7	9.3µM*	4%	5%	u
COc1cc(NC(=O)c2cc3ccccc3cc2O)c(OC)cc1Cl	-101*	1.3µM*	-13%	-14%	2.1µM*
O=C(CN1CCN(c2ccccc2O)CC1)Nc1cc([N+](=O)[O-])ccc1Cl	11	u	x	-20%	9.3µM*
O=C(Nc1cccnc1)c1ccc(Cl)c(Cl)c1	-8	6.6µM*	4%	5%	u
Cc1ccc(-c2nc(NC(=O)c3nn(C)cc3[N+](=O)[O-])sc2C)cc1	-104*	x	-2%	0%	9%
